This passage reports max response results from PubChem BioAssay AID2314 (National Center for Advancing Translational Sciences (NCATS), 2010).

Each structure is given as a SMILES string. The whole screen tested about 300,000 compounds, of which about 37,000 (12%) were called active. This is one part of a sample in which actives are shown more often than they occur. Cut-off read from the data, not from the text of the source: active = max response mostly above about 13% (no sharp cut-off); inactive = mostly below about 14%.

The experiment can be described thus: Cycloheximide Counterscreen for Small Molecule Inhibitors of Shiga Toxin. Note: read at 38.3 µM for the half of the compounds with a filed dose; 0% is about no effect. To be noted: cell reporter, cycloheximide protein synthesis inhibition counterscreen; stronger effect = higher value. On the technique in general: The purpose of a counterscreen is to sort out artefacts and off-target activity.
For `C[C@H](NC(=O)[C@@H]1Cc2ccccc2CN1C(=O)OC(C)(C)C)C(=O)NC1CCCC1`, the max response was 0.878% (inactive).
Next, `O=C(CN1CCN(c2ccc(F)cc2)CC1)Nc1ccccc1`: -1.97% (inactive); `CCC(NC(=O)c1cc(COc2ccc(F)c(F)c2)on1)c1ccncc1` (configuration not stated): 33.7% (active).
Next, `CCOc1cc(CNn2c(C)nnc2SCC(=O)NC(C)(C)C)ccc1OCC(=O)NC(C)(C)C`: -1.88% (inactive).
Next, `Cc1cccc(Cn2cnc3c(N)c(C)c(C)cc32)c1`: -6.87% (inactive); `Cc1c(C(C)(C)O)[nH]c2ccc(C#N)cc12`: 6.81% (inactive).
Consider `CC(=O)N1CCc2c(sc(NC(=O)CCS(=O)(=O)c3ccccc3)c2C#N)C1`, for which the max response was 6.75% (inactive).
Consider `CSc1nc2ccc(NC(=O)c3c(F)cccc3F)cc2s1`, for which the max response is 48.4% (active).
Take `CC(NC(=O)c1cccc2ccccc12)c1ccc2c(c1)CCCC2` (configuration not stated): the max response is -1.47% (inactive).
In the case of `COCCNc1ccc(-c2n[nH]c(=O)c3ccccc23)cc1[N+](=O)[O-]`, the max response is -0.883% (inactive).
Turning to `CCOC(=O)c1sc(/N=C/Nc2nc(C)c(C(=O)OCC)s2)nc1C`, the max response was 10.8% (inactive).
The same measure for `COc1ccccc1Oc1ccc(S(=O)(=O)Nc2cccnc2)cc1`: -1.76% (inactive); for `O=C1CCC(C(=O)N2CCCCO2)CN1Cc1cccc(C(F)(F)F)c1` (configuration not stated): 30% (active); for `CC(=O)NC(Cc1ccc(F)c(F)c1)C(=O)NC1CCN(c2nnnn2-c2ccccc2)CC1` (configuration not stated): -1.76% (inactive).
For the compound `Cn1c(=O)n(Cc2ccco2)c(=N)c2c3c(sc21)CCCC3`, the max response was -4.49% (inactive).
The same measure for `CC(C)Oc1ccc(/C=N/NC(=O)c2nnn(-c3nonc3N)c2CN(C)C2CCCCC2)cc1`: -0.539% (inactive); for `COc1ccc(C(=O)NCC(=O)N/N=C/c2cccnc2)cc1`: -4.37% (inactive); for `Nc1cc(N)nc(SCc2cccc(F)c2)n1`: 45.9% (active).
Consider `Cc1cc2c(C)nc(N/N=C/c3ccccc3)nc2o1`, for which the max response was 38% (active).
Next, `O=C(O)CCCC(=O)Nc1ccc(Oc2cccc(C(F)(F)F)c2)nc1`: 5.78% (inactive).
As for `CC1CC(C)CN(CC(=O)N2c3ccccc3CCc3ccccc32)C1` (configuration not stated), the max response is -3.85% (inactive).
The same measure for `O=[N+]([O-])c1ccccc1Nc1ccc(O)cc1`: -1.56% (inactive); for `COc1ccc(-c2csc3nc(-c4ccccc4F)oc(=O)c23)cc1OC`: -1.13% (inactive); for `Cc1ccc2nc(COc3ccc(N(C)S(=O)(=O)c4ccccc4)cc3)cc(=O)n2c1`: -1.15% (inactive).
For `Cc1nc(COc2cccc(Cl)c2)sc1C(=O)/C=C/N(C)C`, the max response is 40.9% (active).
Next, `COc1ccccc1NC(=O)c1ccc2nc(N3C(=O)CCC3=O)sc2c1`: 7.91% (inactive); `CCc1ccc(C(=O)CSc2nnc(C)c(=O)[nH]2)cc1`: 1.57% (inactive).
